Bioassay records (PubChem)
A selection: hits, their analogues and other compounds. The true share with any hit is near 3.4%.
RE007 growth inh – less growth of the S. pombe RE007 Vpr strain; S. pombe RE007 Vpr strain, BacTiter-Glo ATP luminescence, 24 h; Potency, µM (series often up to 92.2 µM), without a hit: at the highest dose activity change, negative = less growth, actives largely listed as inhibitors; 0.21% of 360,000 active; AID 651644; active = well fitted falling curve with a large enough effect; inconclusive = small, poorly fitted or top-dose-only effect; inactive = no such curve, though single readings can be large or run the other way; note: nearly all actives have a fitted effect of over 50% in size
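Fission yeast RE007 carrying one integrated HIV-1 vpr copy, seeded at OD 0.01 in PMG+AL medium with 23 nL pinned compound. Grown 24 h at 30 degrees; viability read by BacTiter-Glo luminescence after 5 min.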
Sm TGR block – blocks Schistosoma mansoni thioredoxin glutathione reductase; AID 485364; Potency, µM (highest dose often 114 µM), without a hit: at the highest dose activity change, negative = inhibition, actives largely listed as inhibitors; Q962Y6; 3% of 360,000 active; purified TGR, DTNB reduction, TNB absorbance 405 nm; note: nearly all actives have a fitted effect of over 60% in size
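Kinetic colorimetric format: TGR-catalysed, NADPH-driven DTNB reduction monitored via TNB absorbance. Enzyme dispensed at 20 nM; compound exposure 15 min at room temperature before reaction start.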
AmpC inh detg – blocks E. coli AmpC beta-lactamase in detergent assay; P00811; AmpC hydrolysis of nitrocefin, absorbance 480 nm, 0.01% Triton; Potency, µM (top dose mostly 114 µM), inactives show top-dose activity change, negative = inhibition, usual class: inhibitors; 0.041% of 370,000 active;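 note: 0% = no-compound wells and -100% = no-enzyme wells; nearly all actives have a fitted effect of over 25% in size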
Target sequence (P00811 whole entry, looked up): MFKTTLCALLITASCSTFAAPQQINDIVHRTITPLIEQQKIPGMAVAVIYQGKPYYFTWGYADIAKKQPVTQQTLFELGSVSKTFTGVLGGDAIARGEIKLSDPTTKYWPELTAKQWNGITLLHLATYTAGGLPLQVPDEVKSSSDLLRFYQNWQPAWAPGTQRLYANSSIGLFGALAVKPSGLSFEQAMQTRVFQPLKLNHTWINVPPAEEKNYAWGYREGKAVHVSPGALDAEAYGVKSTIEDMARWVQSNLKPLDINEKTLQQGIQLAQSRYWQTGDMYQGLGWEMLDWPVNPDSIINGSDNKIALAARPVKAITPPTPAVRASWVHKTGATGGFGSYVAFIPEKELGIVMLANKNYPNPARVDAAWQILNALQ
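AmpC (5.3 nM in the dispensed reagent) in 20 mM phosphate pH 7.0 with 0.01% (detergent screen) or 0.0001% Triton X-100 was preincubated with compounds for 15 min at room temperature. Nitrocefin was then added from an 800 uM solution, and hydrolysis was followed at 480 nm.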
FBPA Giardia inh – inhibitors of Giardia lamblia fructose-1,6-bisphosphate aldolase; AID 2451; 0.71% of 290,000 active; purified Giardia FBPA; Potency, µM (highest dose often 59.6 µM), without a hit: top-dose activity, negative = inhibition, hits mostly inhibitors; A8B2U2; note: nearly all actives have a fitted effect of over 55% in size
Target sequence (A8B2U2 whole entry, looked up): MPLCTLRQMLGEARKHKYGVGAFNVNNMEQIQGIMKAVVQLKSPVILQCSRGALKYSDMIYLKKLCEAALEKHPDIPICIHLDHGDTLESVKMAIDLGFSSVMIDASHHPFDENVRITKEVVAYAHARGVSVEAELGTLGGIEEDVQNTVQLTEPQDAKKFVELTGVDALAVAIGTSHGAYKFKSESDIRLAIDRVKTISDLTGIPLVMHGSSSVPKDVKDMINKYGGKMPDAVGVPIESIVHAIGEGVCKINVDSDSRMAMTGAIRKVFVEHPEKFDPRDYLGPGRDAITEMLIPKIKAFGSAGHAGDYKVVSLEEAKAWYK
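Giardia FBPA (40 nM reagent) was preincubated 10 min at RT with compound (up to 57.5 uM final), then substrate plus GAPDH/TPI/NAD/arsenate coupling system with diaphorase/resazurin was added; resorufin fluorescence (525/598 nm) was read after 20 min.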
AmpC inh no detg – inhibitors of E. coli AmpC beta-lactamase without detergent | P00811 | AmpC nitrocefin hydrolysis, absorbance 480 nm, 0.0001% Triton | Potency, µM (series often up to 57.1 µM), for inactives: top-dose activity change, negative = inhibition, usual class: inhibitors | 0.52% of 330,000 active | AID 485341;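 note: plate controls were no compound for no effect and no enzyme for full effect; nearly all actives have a fitted effect of over 20% in size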
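20 mM phosphate pH 7.0 + 0.01% (detergent screen) or 0.0001% Triton X-100; 5.3 nM AmpC reagent; cpd preinc 15 min RT; nitrocefin (800 uM stock) to start; A480 q20 s × 4 min; Activity was normalised to no-enzyme and no-compound control wells.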
* hit, by the source's call; ? = inconclusive; · = not tested or not shown; [ ] = another dose, or the depositor's remark. Unless noted, calls come from the whole dose curve; as a rule, active = well fitted curve in the direction sought with a large enough effect; inconclusive = small, poorly fitted or top-dose-only effect, or another doubt; inactive = no such curve, though single readings can be large; an effect the other way counts as inactive or inconclusive. Unless noted, % is set by controls: 0 for no effect and ±100 for the full control effect; potency is the fitted concentration of half-maximal effect.

SMILES	RE007 growth inh	Sm TGR block	AmpC inh detg	FBPA Giardia inh	AmpC inh no detg
CCCN1C(=O)c2ccc(C(=O)NCc3ccco3)cc2C1=O	-9%	32µM*	2%	2%	-33%
CCc1cc2ccccc2nc1Cl	1%	·	-1%	-1%	-1%
O=C(N/N=C/c1cn(Cc2cccc(F)c2)c2ccccc12)c1cc(O)cc(O)c1	30%	-29%	?	-7%	13µM*
Cc1ccc(S(=O)(=O)c2nc(C(C)(C)C)oc2N2CCOCC2)cc1	-11%	1.1µM*	-5%	-27%	-7%
CCC(=O)N1CCN(CCN=CC2=C(O)CC(c3ccc(OC)cc3)CC2=O)CC1 (stereo not given)	4%	-19%	?	2%	-10%
O=C1C[C@@H](c2ccc(O)c(O)c2)Oc2c1ccc(O[C@@H]1O[C@H](CO)[C@@H](O)[C@H](O)[C@H]1O)c2O	·	·	·	-6%	·
CCCCC(=O)c1ccc(O)cc1	-16%	-17%	-10%	4%	-22%
COc1ccccc1C(=O)N1CCN(Cc2nc3cc([N+](=O)[O-])ccc3n2C)CC1	-7%	-10%	-7%	-18%	77%
Cc1ccc(C)c2[nH]c(=O)c(C(c3nnnn3Cc3ccco3)N3CCc4ccccc4C3)cc12 (stereo not given)	-11%	14µM*	-2%	?	18%
CNC(=S)Nc1ccc2nc(C)c(C)nc2c1	5%	32µM*	-2%	?	-24%
O=C(/N=C1\NC(=O)C(F)(C(F)(F)F)S1)NC1CCCCC1 (stereo not given)	-6%	13µM*	1%	-12%	-20%
O=C(NC1CCCCCC1)C1c2ccccc2C(=O)N1Cc1ccco1 (stereo not given)	-4%	50µM*	3%	5%	-27%
O=C1OC(c2ccc(Br)cc2)=N/C1=C\c1ccco1	-15%	-24%	-6%	-1%	-24%
C/C=C(\C)C(=O)NCCN1C2=NC[C@H](C)N2C[C@@H]1Cc1ccc(OC)cc1	-11%	-3%	4%	5%	-3%
CCc1[nH]nc(C(=O)N2CCCC(CCC(=O)N3CCN(c4ccccn4)CC3)C2)c1C (stereo not given)	0%	0%	4%	4%	92%
Nc1ccn(C2CCCCO2)c(=O)n1 (stereo not given)	-10%	·	·	·	·
COc1ccc(Cl)cc1C(=O)NNC(=O)c1[nH]c(C)c(C(C)=O)c1C	-3%	·	·	·	10µM*
O=C(CSc1nnc(-c2cnccn2)n1Cc1ccco1)c1ccc(Cl)cc1	-2%	10µM*	-9%	-4%	8%
O=C(C#Cc1ccccc1)c1ccco1	8.9µM*	0.89µM*	?	-3%	-35%
CO/N=C/C(c1ccc(Cl)nc1)S(=O)(=O)c1ccccc1 (stereo not given)	1%	22µM*	-4%	-7%	0%
CCOC(=O)CC(NC(=O)Cc1cccs1)c1ccccc1Cl (stereo not given)	0%	89µM*	-1%	6%	-33%
CCCC1=[N+](CC(C)=O)CCn2c(C)ccc21	-2%	28µM*	1%	-9%	-1%
CCOC(=O)c1cnc(-c2ccccc2)nc1Oc1ccccc1	-15%	10%	-8%	-20%	4%
CC(OC(=O)c1cccc(S(=O)(=O)N2CCN(C)CC2)c1)C(=O)Nc1ccc(C(N)=O)cc1 (stereo not given)	2%	-2%	-15%	·	-15%
Cc1[nH]n(-c2ccccc2)c(=O)c1C(C[N+](=O)[O-])c1ccc(Br)cc1 (stereo not given)	10µM*	?	2%	-29%	-51%
SMILES	RE007 growth inh	Sm TGR block	AmpC inh detg	FBPA Giardia inh	AmpC inh no detg
COc1ccc2[nH]c(=O)c(CN(Cc3nnnn3Cc3ccco3)C3CCCCC3)cc2c1	15%	56µM*	-7%	?	-4%
CC(C)Oc1cccc(C(=O)NC(=S)Nc2ccc(Cl)c(C(=O)O)c2)c1	3%	40µM*	-2%	14%	-32%
Cc1cccc(C(=O)N(Cc2ccccc2F)C2CCS(=O)(=O)C2)c1 (stereo not given)	·	-2%	15%	·	·
CCOc1cc(/C=C\[N+](=O)[O-])ccc1OCC(=O)N1CCOCC1	-6%	10µM*	3%	-1%	56%
Cn1cccc1CC(=O)N/N=C/c1ccco1	11%	40µM*	5%	-21%	-15%
CCCS(=O)(=O)NC(=O)C1(C)CCN(C(=O)c2ccc(OC)cc2)C1 (stereo not given)	23%	·	·	·	·
Cc1cc(-c2ccc(S(=O)(=O)N3CCN(c4ccc(F)cc4)CC3)s2)on1	8%	-2%	2%	·	2%
Nc1nonc1C(=O)N/N=C/c1ccc([N+](=O)[O-])o1	-23%	20µM*	7%	?	-21%
Cc1ccc(S(=O)(=O)N2CCN(C(=O)c3n[nH]c(=O)c4ccccc34)CC2)c(C)c1	-14%	-1%	-4%	·	27%
CCCSc1oc(-c2ccco2)nc1S(=O)(=O)c1ccccc1	3%	56µM*	-3%	?	-8%
C#CCOCCOCCOCCNc1nc(N2CCN(C(=O)[C@H](CCC(=O)O)n3cc(CN)nn3)CC2)nc(N2CCN(C(=O)[C@H](CCC(=O)O)n3cc([C@@H](N)[C@H](C)CC)nn3)CC2)n1	5%	·	·	·	1%
COc1cc(NC(=S)NC(C)(C)C)c(OC)cc1Cl	-14%	0%	-11%	-5%	-18%
Cc1ccc(NC(=O)c2nc(S(=O)(=O)Cc3ccc(F)cc3)ncc2Cl)cc1C	·	?	4%	·	·
O=C(O)CCc1ccc(-c2ccc(Br)cc2)n1CC(=O)O	-7%	?	-14%	25%	-29%
COc1ccc(N/C=C2/CCCCC2=O)cc1	1%	40µM*	-8%	14%	26%
CCCCn1c(N)c(N(CC)C(=O)CSCc2c(C)noc2C)c(=O)[nH]c1=O	-12%	-9%	?	0%	-15%
CCN1CCN(C(c2ccc(OC)cc2)c2c(O)cc(C)n(Cc3ccco3)c2=O)CC1 (stereo not given)	·	5.6µM*	-1%	·	·
Cc1ccc(-n2ncc3c(NCc4ccccn4)ncnc32)c(C)c1	10%	0%	?	-24%	0%
CS(=O)(=O)N(CC(=O)Nc1ccc2c(c1)OCO2)c1ccc(Cl)cc1	-3%	-16%	-16%	-8%	-16%
CCCSCCCNC(=O)CN1C(=O)COc2ccc(S(=O)(=O)N3CCCCCC3)cc21	·	0%	4%	·	·
COc1ccc2c(Sc3ccc(C)cc3)c(C(=O)NCc3ccc(F)cc3)[nH]c2c1	·	45µM*	24%	·	·
O=C(CC(c1ccccc1)c1ccco1)N1CCCCC1 (stereo not given)	·	?	-7%	-1%	-4%
O=C(O)CCc1ccc(-c2ccccc2)n1NC(=O)c1ccco1	-10%	?	-4%	5%	-4%
COc1cccc(C(C[N+](=O)[O-])c2c(C)[nH]n(-c3ccccc3)c2=O)c1 (stereo not given)	?	35µM*	-12%	13µM*	-42%
Cc1ccc(/C=C2\C(=O)NC(=S)N(c3ccc(F)cc3)C2=O)s1	2%	?	?	0%	?
